# Source: PubChem (The Scripps Research Institute Molecular Screening Center)
# hcDAF12 agonist: H. contortus DAF-12 nuclear receptor activators, primary screen, cell-based, luminescence, HEK293, lit1-tk-luc reporter. HEK293 hcDAF-12 lit1-tk-luc reporter; 0% DMSO, 100% Δ7-dafachronic acid. activation, % at 6.8 µM. 1.4% of 370,000 active. AID 652067, 2013;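 active means activation above the mean of all tested compounds plus 3 SD, cut at about 5.5% in these data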
# DAX1 inh-1: DAX1 (NR0B1) inhibitors on StAR promoter, primary screen, cell-based, luminescence, SF-1 (NR5A1), full-length DAX-1 | HEK293T StAR-luciferase reporter, SF-1/DAX-1 repression relief | inhibition, % at 6.8 µM | 1.1% of 370,000 active | AID 652010, 2013;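 active means inhibition above the mean over all tested compounds plus 3 SD, cut at about 3.6% in these data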;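 further: higher inhibition means more luminescence from relief of DAX-1 repression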
# hgDAF12 agonist: H. glycines DAF-12 receptor agonists, primary screen, cell-based, luminescence, HEK293, GAL4 fusion, UAS-luciferase | activation, % at 6.8 µM | Nuclear hormone receptor DAF-12 (Heterodera glycines), GAL4 fusion | HEK293 GAL4-hgDAF12 UAS-luciferase reporter, agonist luminescence; normalized to butyrate control | 1.8% of 370,000 active;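 active means activation above a cutoff set at the mean of all screened compounds plus 3 SD, cut at about 10% in these data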
# ssDAF12 agonist: S. stercoralis DAF-12 nuclear receptor activators, primary screen, cell-based, luminescence, HEK293, GRIP1 co-expression, lit1-tk-luc | Nuclear hormone receptor DAF-12 (Strongyloides stercoralis) | HEK293 ssDAF-12/GRIP1 lit1-tk-luc reporter; % of 3 µM dafachronic acid response | activation, % at 6.8 µM | 1% of 370,000 active;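 active means activation above the mean over all tested compounds plus 3 SD, cut at about 0.9% in these data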
# DAX1 inh-2: DAX1 (NR0B1) inhibitors, primary screen, cell-based, HEK293, Gal4-DAX1, luciferase luminescence | Nuclear receptor subfamily 0 group B member 1 (Homo sapiens), P51843 | HEK293 Gal4-DAX1 luciferase reporter | inhibition, % at 6.75 µM | 0.99% of 340,000 active | AID 504766, 2011;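 active means inhibition above the mean over all tested compounds plus 3 SD, cut at about 4.2% in these data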;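 further: inhibition shows as a rise in luminescence from relieved DAX1 repression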
# Target sequence (P51843 207-470 limits assumed): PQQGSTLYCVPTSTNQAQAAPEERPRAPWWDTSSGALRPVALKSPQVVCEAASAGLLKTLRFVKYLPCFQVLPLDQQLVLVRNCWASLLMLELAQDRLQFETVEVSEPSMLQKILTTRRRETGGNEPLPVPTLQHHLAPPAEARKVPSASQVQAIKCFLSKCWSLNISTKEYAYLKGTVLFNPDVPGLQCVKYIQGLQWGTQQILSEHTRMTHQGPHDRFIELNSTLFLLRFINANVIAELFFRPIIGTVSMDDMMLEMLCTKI
# Hits are given with their value; n = inactive; x = no result given. Compounds with a hit are over-represented: about 4.1% of the library has one in this group of screens.
SMILES,hcDAF12 agonist,DAX1 inh-1,hgDAF12 agonist,ssDAF12 agonist,DAX1 inh-2
CCCn1nnc(NC(=O)c2cc3ccccc3o2)n1,n,n,n,n,5.7
CC(Sc1nnc(Nc2ccccc2)s1)C(=O)Nc1nc(-c2ccccc2)cs1 (stereo unspecified),n,n,n,n,5.0
Cc1ccc(-c2nc3cc(C)c(Br)c(C)n3c2Cc2ccsc2)cc1,n,3.7,n,1.5,x
CC1CCC(NC(=O)CNC(=O)c2cccs2)CC1 (stereo unspecified),n,4.4,n,n,n
O=C1C(c2c(O)[nH]c3ccccc23)=Nc2ccccc21,n,n,n,1.3,n
O=C(Nc1ccc(Cl)cc1)Nc1cnccn1,n,n,n,n,n
Cc1cccnc1NC(=S)NCCc1ccccc1,n,n,11.5,n,n
C[C@H](O)[C@@H]1CN2CCc3c([nH]c4c(-c5ccccc5)cccc34)[C@@H]2C[C@@H]1N(C)C(=S)Nc1ccc(C#N)cc1,n,n,n,n,x
[O-]C(=C(C(=S)Nc1cccc2ccccc12)[n+]1ccccc1)c1ccc2c(c1)OCCO2,x,x,x,x,n
Cc1nc2nc(-c3ccccc3)nn2c(C)c1Cl,5.6,n,n,0.9,n
CN(C)S(=O)(=O)c1ccc(C(=O)N2CCN(C(=O)C3CCCO3)CC2)cc1 (stereo unspecified),n,n,n,n,n
CC(=C/c1ccccc1)/C=N/n1c(-c2ccncc2)n[nH]c1=S,n,n,n,n,n
O=C(N/N=C/c1ccc(OCC(=O)N2CCCCC2)cc1)c1ccccc1,n,n,n,n,n
Cc1sc(CO)c(Sc2ccccc2)c1C(=O)O,6.0,n,n,n,x
CCOC(=O)C1=C(C(=O)OCC)C2N(Cc3ccc(Br)cc3)c3ccccc3[C@@]23C[C@@H](C(=O)OC)N(S(=O)(=O)c2ccc(OC)cc2)C3=N1 (stereo partly specified),n,n,n,n,x
Cc1ccc(NC(=O)c2noc3c2CCCCC3)cc1C,n,4.0,n,n,n
O=C(NNC(=S)Nc1ccccc1)c1cc(Br)ccc1Cl,6.1,n,n,n,n
CC(C)=CCC/C(C)=C/CN1CC(=O)N2[C@H](C[C@@]3(n4ccc5ccccc54)c4ccccc4N(S(=O)(=O)c4ccccc4)[C@@H]23)C1=O,n,n,n,n,x
O=C1Nc2ccccc2N(O)N1c1ccc(S(=O)(=O)Nc2ccccn2)cc1,n,n,n,0.9,n
O=S1(=O)c2ccc(Br)cc2OC[C@@H](Cc2ccccc2)N1Cc1cn(Cc2ccc(C(F)(F)F)cc2)nn1,n,n,n,n,x
O=C(CSc1nnc(-c2ccccc2F)o1)N1CCCC1,n,n,n,n,n
Cc1occc1C(=O)NNC(=S)Nc1ccccc1C(F)(F)F,n,n,13,n,n
O=C1CS/C(=N/N=C/c2c[nH]c3ccccc23)N1,n,n,n,n,x
Cc1ccccc1CCNC(=O)Cn1ccc2cc(S(=O)(=O)N3CCCC3)ccc21,n,n,n,n,n
Cc1ccc(C(=O)NC(=S)Nc2cccnc2Cl)cc1,n,n,12.4,n,n
SMILES,hcDAF12 agonist,DAX1 inh-1,hgDAF12 agonist,ssDAF12 agonist,DAX1 inh-2
CC(=O)N1CCCN(C(=O)c2cc(COc3c(F)cccc3F)on2)CC1,n,n,n,n,n
O=C(Nc1ccc(-c2cn3ccccc3n2)cc1)c1cccs1,n,n,12,n,n
CCCCCCCCN1C(=O)N2Cc3cc(F)ccc3C2CS1(=O)=O (stereo unspecified),n,n,n,n,x
NC1=NC(=O)/C(=C/C=C/c2cccs2)S1,n,n,n,n,4.8
COc1ccc(CNC(=O)O[C@H]2CC[C@@]34CCCN3C(=O)CCC[C@H]4C2)cc1OC,n,x,n,n,x
O=C(Nc1ccc(C(=O)N2CCOCC2)cc1)c1cnn2c(C(F)F)cc(-c3ccccc3)nc12,n,n,n,n,n
CCOC(=O)Nc1ccc2c(C)cc(=O)oc2c1,n,n,11,n,n
NNC(=O)c1ccc(N2CCCCCC2)c([N+](=O)[O-])c1,n,n,n,n,n
O=c1[nH]c2ccccc2cc1-c1nnn(-c2ccc(F)cc2)n1,n,n,n,n,n
CN(c1ccccc1)S(=O)(=O)c1ccc(C(=O)NCc2ccccc2CN2CCCC2)cc1,n,4.3,n,n,n
CC(C)(C)SCCNC(=O)/C=C/c1ccc(F)cc1,n,n,n,1.4,n
CCCn1c(SCC(=O)N2CC(=O)Nc3ccccc32)n[nH]c1=O,n,n,n,n,n
CCCCN(CC)CCNC(=O)c1cc2c(-c3ccccc3F)nn(C)c2s1,n,n,n,n,n
O=C(Nc1ccc2c(c1)OCCO2)c1cncc(Br)c1,n,n,11,n,n
CCC(NC(=O)c1ccc2c(ccn2Cc2cccc(-c3ccc(C(=O)O)cc3)c2)c1)c1ccccc1 (stereo unspecified),n,n,n,n,x
Cc1ccc(OCC(=O)O/N=C(\N)c2ccccn2)cc1C,n,n,n,n,x
CCOC(=O)CN/C=C(\C#N)c1ccccc1,n,n,n,n,5.4
C[C@H](CCCCC1(C)OCCO1)CCC(=O)N(c1ccccc1)c1ccccc1,n,n,n,n,x
CCOC(=O)c1[nH]c(C)c(C(=O)OCc2ccc(C)cc2)c1C,n,n,n,n,n
O=[N+]([O-])c1ccc(O)c(/C=N/n2cnnc2)c1,n,n,n,n,5.1
OC1(c2cccc(C(F)(F)F)c2)CCN(CCN2CCCCC2)CC1,n,n,n,1.6,n
C=CCOc1cccc(/C=N/NC(=O)CN2CCCCC2)c1,n,n,n,n,n
Cn1cc(Cl)c(C(=O)Nc2nccs2)n1,n,n,n,n,n
CC(O)(c1ccccc1)c1nc(-c2cccc(C(=O)O)c2)cs1 (stereo unspecified),n,n,10.5,n,x
O=S1(=O)c2c(cccc2N2CCSCC2)Oc2ccccc2CN1Cc1cn(Cc2ccccc2C(F)(F)F)nn1,n,n,n,n,x
SMILES,hcDAF12 agonist,DAX1 inh-1,hgDAF12 agonist,ssDAF12 agonist,DAX1 inh-2
COc1cc(NS(=O)(=O)c2ccc3c(c2)C(C)(C)C(=O)N3C)cc(OC)c1,n,n,n,n,5.0
COc1ccc(Cn2cc(CN3[C@@H](CC(C)C)COc4cccc(F)c4S3(=O)=O)nn2)cc1,n,n,n,n,x
O=C(c1nc2ncccn2n1)N1CCN(c2ccccc2)CC1,n,3.7,n,n,n
COc1cc(C(=O)N2CCCC(C)(C(=O)NS(=O)(=O)C3CC3)C2)cc(OC)c1OC (stereo unspecified),n,n,n,n,x
O=C(CN1C(=O)NC2(CCCC2)C1=O)Nc1ccc(OC(F)(F)F)cc1,n,n,n,n,9.7
CC1CCCN(S(=O)(=O)c2ccc(CN3C(=O)c4cccnc4C3=O)cc2)C1 (stereo unspecified),n,3.8,n,n,n
